# High-throughput results as filed in PubChem.
# Proteasome disasm: blocks ATP-dependent breakdown of the yeast 26S proteasome; actives 0.2% (n = 24,000); inhibition of disassembly, % (no concentration beside the values); anti-FLAG beads, GFP-proteasome disassembly, flow cytometry; AID 751;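 active = inhibition of disassembly above about 33%, limit read from the data; inconclusive = likely self-fluorescent, control bead median signal at least 40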;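 also: plate controls were ATP control with full disassembly for no effect and ATP-gamma-S intact proteasomes for full effect; higher percent means more bead fluorescence retained so stronger block of disassembly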
# VLA-4 antagonist: inhibitors of LDV-FITC ligand binding to Mn2+-activated human VLA-4 integrin | inhibition, % at 10 µM (by protocol) | Jurkat cells, LDV-FITC binding with Mn2+, flow cytometry; 100% = Mn2+-driven binding gain fully reversed | actives 0.2% (n = 24,000);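 active = inhibition above 50%; inconclusive = compound itself fluorescent, judged against control cell fluorescence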;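 also: 0% = Mn2+ stimulated cells lacking compound and 100% = ligand binding without Mn2+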
# FPRL1 ligand: ligands of human FPRL1, also counter-screen for FPR ligands; actives 0.3% (n = 24,000); AID 441; inhibition, % (no concentration beside the values); P25090; FPRL1-expressing cells, fluorescent ligand binding inhibition, flow cytometry;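 also: 0% = buffer alone and 100% = receptor blocker peptide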
# FPR ligand: human FPR ligand, with FPRL1 counter-screen | FPR-expressing cells, fluorescent ligand binding, flow cytometry | inhibition, % (concentration not given with the values) | actives 0.74% (n = 24,000) | AID 440;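 also: 0% = buffer wells and 100% = receptor blocker peptide wells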
# Target sequence (P21462 whole entry, looked up): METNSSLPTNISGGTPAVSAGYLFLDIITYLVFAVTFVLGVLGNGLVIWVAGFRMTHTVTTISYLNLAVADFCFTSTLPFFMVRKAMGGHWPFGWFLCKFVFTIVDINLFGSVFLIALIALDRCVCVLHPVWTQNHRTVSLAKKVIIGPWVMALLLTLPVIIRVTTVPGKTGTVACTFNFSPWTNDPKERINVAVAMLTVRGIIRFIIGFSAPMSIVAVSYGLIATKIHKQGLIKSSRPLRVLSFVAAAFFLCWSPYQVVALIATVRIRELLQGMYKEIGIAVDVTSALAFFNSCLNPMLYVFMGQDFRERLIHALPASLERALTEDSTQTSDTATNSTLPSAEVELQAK
# Jurkat autofluor: compound fluoresces in Jurkat cells, VLA-4 screen interference; compound autofluorescence, flow cytometry; stronger effect = higher value; 1 = vehicle-only cell background; fluorescence ratio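 (tested at 10 µM compound in the well)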; actives 0.61% (n = 24,000); AID 576;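 active = fluorescence ratio above 2.44, which is 1 plus 3 SD of all ratios; inconclusive = signal too bright to measure linearly, ratio around 10 or more; inactive = fluorescence ratio below 2.44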;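 also: green fluorescence of cells measured with 488 nm excitation and 530 nm emission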
# VLA-4 agonist: allosterically activates the human VLA-4 integrin. activation, % at 10 µM (by protocol). AID 528. 24,000 tested, under 10 active. P13612. Jurkat cells, LDV-FITC binding, flow cytometry;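 active = fluorescent ligand binding to cells raised by more than 40% of the manganese-induced maximum; inconclusive = compound's own fluorescence above 85% of the ligand control signal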;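 also: 0% = ligand binding without compound and 100% = manganese-stimulated maximal binding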
# Numbers without * were called inactive; ? = inconclusive; nt = not tested or not shown. In the library only some 1.9% were active in any assay of this set; here they are far more common. Rule as the data show it, unless noted: active = inhibition above about 30%; inconclusive = no clear call, values can overlap the other calls; inactive = below that.
SMILES,Proteasome disasm,VLA-4 antagonist,FPRL1 ligand,FPR ligand,Jurkat autofluor,VLA-4 agonist
CC(C)CCNC(=O)Cn1c(NCCC(C)C)nc2c1c(=O)n(C)c(=O)n2C,-0.4,-21.0,2.4,3.8,0.86,1.7
COc1ccccc1-n1c(SC)nc(O)cc1=O,-1.1,-15.0,-10.4,40.7*,0.99,-1.0
Cc1oc(-c2ccc(Cl)cc2)nc1CN1CCC(C(=O)N2CCN(c3ccccn3)CC2)CC1,3.0,?,-1.9,-1.1,0.95,?
CN(CC(=O)Nc1ccc2c(c1)OCCO2)S(=O)(=O)c1cccc2cccnc12,-1.8,?,7.6,-7.3,1.18,?
CCCCOc1ccc(-c2nnn(CC(=O)Nc3ncc(CC(=O)OCC)s3)n2)cc1,-0.4,93.5*,-9.8,-1.0,1,-34.5
CCc1ccc(CNC(=O)CN2C(=O)COc3ccccc32)cc1,-0.1,52.0*,0.0,-5.9,1.07,-3.0
Cc1oc2cc(O)cc(O)c2c(=O)c1-c1ccc2c(c1)OCCCO2,nt,nt,23.0,31.4*,nt,nt
CCC(Sc1nc2c(c(=O)[nH]1)CCC2)C(=O)Nc1cccc(OC)c1 (centres undefined),1.1,0.0,-2.3,62.1*,1.13,-10.0
CCCN(CCC)CCCNS(=O)(=O)c1ccc2c(c1)oc(=O)n2C,1.0,?,-9.7,-11.6,3.7*,?
CC(C)Oc1ccc(C(CC(=O)O)NC(=O)C2CCCCC2)cc1 (centres undefined),-0.1,96.5*,-0.7,2.7,1.04,-11.5
CCOC(=O)Cn1c(=O)oc2cc(S(=O)(=O)N3CCCC(C(=O)OCC)C3)ccc21 (centres undefined),-5.3,?,-3.9,-9.8,3.14*,?
Cn1cccc1Cc1nnc(SCC(=O)Nc2nccs2)n1CCc1ccccc1,2.6,8.0,5.8,10.0,0.92,6.0
CCOC(=O)C1=C(C)Nc2nnnn2C1c1cccc(OC)c1OC (centres undefined),-0.6,-4.0,6.2,1.8,0.99,-7.0
COc1ccc(C(CC(=O)O)NC(=O)C2CCCCC2)cc1 (centres undefined),-0.4,40.0,4.3,0.4,1.05,-4.0
C=CCN(C(=O)CSc1nc2[nH]ncc2c(=O)n1-c1ccccc1OC)c1ccccc1,-2.1,1.0,-2.1,3.7,1.02,3.0
O=C(CN1CCOc2ccccc21)N1CCN(c2cccc(Cl)c2)CC1,0.3,1.0,-0.9,0.1,1.17,-6.0
CCOc1ccc(S(=O)(=O)N2CCc3ccccc3C2)cc1,0.9,?,-4.0,2.8,3.23*,?
c1ccc2c(c1)nc(NCC1CCCO1)c1nnnn12 (centres undefined),12.8,?,-11.9,-21.5,5.01*,?
CCOC(=O)N1CCN(C(=O)Cn2ncn3nc(-c4cccs4)cc3c2=O)CC1,0.4,-2.0,-1.5,-5.7,1.24,-0.7
CCOc1ccc(-n2cc(C(=O)Nc3cccc(C)n3)c3cc(OC)c(OC)cc3c2=O)cc1,-1.3,4.0,2.6,-2.2,1.07,-7.7
OCc1nc2ccccc2n1CC(O)Cn1ccc2ccccc21 (centres undefined),1.1,-2.5,51.2*,37.4*,1.05,-3.0
CCOC(=O)Cn1c(=O)oc2cc(S(=O)(=O)NCc3ccccn3)ccc21,-0.3,?,-21.1,-18.5,3.65*,?
CN(C(=O)Cn1c(=O)n(CCCCC(=O)NC2CCCC2)c(=O)c2ccccc21)C1CCCCC1,-0.2,-11.5,-4.0,2.3,0.96,0.3
O=C(C1=C(O)C(=O)N(Cc2ccco2)C1c1ccccc1)c1cccs1 (centres undefined),nt,nt,-8.9,71.3*,nt,nt
N#C[C@@H]1[C@@H]2C(=O)N(c3ccc4c(c3)OCCO4)C(=O)[C@@H]2C2c3ccccc3C=CN21 (some centres undefined),6.4,?,-17.1,-22.0,5.22*,?
Cc1cc(N2CCC(N(C)C3CCCC3)CC2)nc2cc(O)ccc12,-5.6,?,4.3,3.9,0.87,?
